Data reported in PubChem BioAssay (NCI).
Compounds without any hit were thinned out: in the full panel of roughly 79,000, 15% have a hit. Calls of active or inactive are those of the source. No stated cut-off is given here; in the data, active means growth inhibition above about 70%; inactive means the rest.

How the values were obtained:
[1] = NCI Yeast Anticancer Drug Screen. Data for the rad50 strain (AID 155);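 further: 0% = growth of vehicle-only cultures of the same strain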; conditions: S. cerevisiae rad50 strain growth inhibition; at 50.0 µM; hits give high values
How it was run: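 Compounds were tested on a yeast strain with an engineered DNA damage repair alteration; the reported value is growth inhibition normalised to vehicle treatment.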

[2] = NCI Yeast Anticancer Drug Screen. Data for the mec2-1 strain (AID 157); conditions: S. cerevisiae mec2-1 strain, at 50.0 µM, hits give high values
How it was run: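 Mutant yeast (mec2-1) grown with compound; growth inhibition relative to vehicle control reported.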

[3] = NCI Yeast Anticancer Drug Screen. Data for the sgs1 mgt1 strain (AID 161);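 further: 0% = growth of cultures given vehicle only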; conditions: S. cerevisiae sgs1 mgt1 strain, at 50.0 µM, hits give high values
How it was run: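 Growth of a repair-deficient yeast mutant was monitored after compound treatment and expressed as inhibition relative to vehicle-treated cultures.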

[4] = NCI Yeast Anticancer Drug Screen. Data for the cln2 rad14 strain (AID 165);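 further: 0% = growth equal to vehicle treated cultures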; conditions: S. cerevisiae cln2 rad14 strain, at 50.0 µM, hits give high values
How it was run: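 Readout is yeast growth inhibition versus vehicle-treated controls, using a strain with cln2 and rad14 alterations exposed to compound.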

[5] = NCI Yeast Anticancer Drug Screen. Data for the bub3 strain (AID 167); conditions: S. cerevisiae bub3 mutant strain, at 50.0 µM, hits give high values
How it was run: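 Growth of a checkpoint-deficient yeast mutant is measured after compound exposure. Values represent inhibition relative to vehicle.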

[6] = NCI Yeast Anticancer Drug Screen. Data for the mlh1 rad18 strain (AID 175); conditions: S. cerevisiae mlh1 rad18 strain growth inhibition; at 50.0 µM; hits give high values
How it was run: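 Genetically defined yeast (DNA repair-deficient) exposed to compounds; growth inhibition determined relative to vehicle.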

Measured: growth inhibition

CC(C)(C)OC(=O)Cc1ccc2c(ccn2Cc2ccccc2)c1
inactive: [1] -26.2% | [2] -29.6% | [3] -10.9% | [4] -22.1% | [5] 4.65% | [6] -20%

CC(C)(C)c1cc(C(=S)N2CCN(C(=S)c3cc(C(C)(C)C)c(O)c(C(C)(C)C)c3)CC2)cc(C(C)(C)C)c1O
inactive: [1] 4.05% | [2] -10.7% | [3] -10.9% | [4] -48.5% | [5] 2.45% | [6] -16.9%

O=C(O)c1c2c(cc3c(=O)c4ccccc4[nH]c13)CCCC2
inactive: [1] -5.65% | [2] -16.4% | [3] 18.7% | [4] 7.25% | [5] -15.7% | [6] 5.2%

CS(=O)(=O)OC[C@H](NC(=O)c1ccccc1)[C@H](COS(C)(=O)=O)NC(=O)c1ccccc1
inactive: [1] 6.5% | [2] 9.3% | [3] 18.4% | [4] 9.9% | [5] -9.85% | [6] 15.3%

CCCCC1(NN=C2CCCCC2)C(=O)N(c2ccccc2)N(c2ccccc2)C1=O
inactive: [1] -11.2% | [2] -6.2% | [3] -0.4% | [4] -0.75% | [5] -7.4% | [6] -8.65%

CC[O-].CC[O-].O=C1C=C([O-])C(=O)c2ccccc21.O=C1C=C([O-])C(=O)c2ccccc21.[Ti+4]
inactive: [1] 17.3% | [2] 14.3% | [3] 15.4% | [4] 26.2% | [5] 30.4% | [6] 4.9%

COC(=O)/C=C1\C(=O)N(C(C)=O)c2ccccc21
inactive: [1] 12.3% | [2] 16.1% | [4] 40.1% | [5] 50.6%
active: [3] 72.2% | [6] 76.4%

CO[C@@]12C[C@@H](C)C3=CCC(C)=C3CC1=C(C)C(=O)O2
inactive: [1] 8.9% | [2] -4.05% | [3] 16.6% | [4] 2.9% | [5] 26.4% | [6] -68.3%

CC(=O)C1CCC(C)(O)CC1=O (stereo not given)
inactive: [1] -0.6% | [2] -18% | [3] -14.5% | [4] -9.35% | [5] -8.4% | [6] -3.65%

CC(C)=CC1C[C@H](C2CC=C3C2(C)CCC2[C@@]3(C)C(=O)CC3[C@]2(C)C=CC(=O)[C@]3(C)CO)CO1 (stereo not given in full)
active: [1] 77.8% | [2] 78.9% | [3] 81.8% | [4] 78% | [5] 81.7% | [6] 86.2%

ClCCOCOc1ccc2ccccc2c1
inactive: [1] 29.6% | [2] 23.9% | [3] 43.6% | [4] 16.7% | [5] 26.6% | [6] 26.9%

CCCCN(CCCC)CC(CC)N(CCCC)CCCC (stereo not given)
inactive: [1] -8.4% | [2] 1.8% | [3] -5.7% | [4] -38.6% | [5] 10.8% | [6] 7.35%

CC1(C)OC2C(COCc3ccccc3)=CC(n3ccc(=O)[nH]c3=O)C2O1 (stereo not given)
inactive: [1] -8.3% | [2] -16.8% | [3] 1.7% | [4] -0.7% | [5] 10.1% | [6] 14.3%

COC(=O)CCC(=O)CC(=O)C(=O)Nc1c(Cl)cc([N+](=O)[O-])cc1Cl
inactive: [1] 11.4% | [2] -17.1% | [3] 0.5% | [4] 24.1% | [5] -4.5% | [6] 3.8%

OCCNc1ncnc2ccccc12
inactive: [1] -16.6% | [2] -1.7% | [3] 4.35% | [4] -4.7% | [5] 6.15% | [6] -18.9%

Cc1cccc(C(=O)c2ccccc2)c1C(=O)O
inactive: [1] 10.7% | [2] 2.45% | [3] 4.55% | [4] 2.45% | [5] -9.25% | [6] 2.15%

CC(=O)CC(=O)CCCCC(=O)O
inactive: [1] -0.15% | [2] -11.1% | [3] -6.55% | [4] -22.6% | [5] -5.6% | [6] 4.8%

CCCNc1nc(C)nc2[nH]cc(C)c12
inactive: [1] 7.35% | [2] -5.1% | [3] -3.15% | [4] -31.1% | [5] -7.7% | [6] -7.65%

COc1cc(C(=O)NC(CCN)(c2ccccc2)c2ccccc2)cc(OC)c1OC
inactive: [1] -2.55% | [2] 30.4% | [3] 14.4% | [4] 10.4% | [5] 43.2% | [6] 29.8%

C1COC(C2=NCCO2)=N1
inactive: [1] -12.5% | [2] 2.6% | [3] -14.1% | [4] -42% | [5] 6.1% | [6] -0.4%
